BoNT-A LC inh2: inhibitors of Botulinum neurotoxin A light chain protease; multiplex microsphere protease substrate cleavage, flow cytometry; inhibition, % at 10 µM; hit rate 0.17% among 360,000; AID 588499
Bead autofluor: flagged as autofluorescent in microsphere protease counterscreen. fluorescence intensity (concentration not given with the values). hit rate 3.1% among 360,000. compound autofluorescence counterscreen, microsphere flow cytometry; hits give high values; in the data active means fluorescence intensity above about 16000; inconclusive means no clear call, values can overlap the other calls
Anthrax LF inh2: inhibitors of Bacillus anthracis lethal factor protease; P15917; multiplex microsphere protease cleavage assay, LF; inhibition, % at 10 µM; hit rate 0.12% among 360,000; AID 588501
Target sequence (P15917 whole entry, looked up): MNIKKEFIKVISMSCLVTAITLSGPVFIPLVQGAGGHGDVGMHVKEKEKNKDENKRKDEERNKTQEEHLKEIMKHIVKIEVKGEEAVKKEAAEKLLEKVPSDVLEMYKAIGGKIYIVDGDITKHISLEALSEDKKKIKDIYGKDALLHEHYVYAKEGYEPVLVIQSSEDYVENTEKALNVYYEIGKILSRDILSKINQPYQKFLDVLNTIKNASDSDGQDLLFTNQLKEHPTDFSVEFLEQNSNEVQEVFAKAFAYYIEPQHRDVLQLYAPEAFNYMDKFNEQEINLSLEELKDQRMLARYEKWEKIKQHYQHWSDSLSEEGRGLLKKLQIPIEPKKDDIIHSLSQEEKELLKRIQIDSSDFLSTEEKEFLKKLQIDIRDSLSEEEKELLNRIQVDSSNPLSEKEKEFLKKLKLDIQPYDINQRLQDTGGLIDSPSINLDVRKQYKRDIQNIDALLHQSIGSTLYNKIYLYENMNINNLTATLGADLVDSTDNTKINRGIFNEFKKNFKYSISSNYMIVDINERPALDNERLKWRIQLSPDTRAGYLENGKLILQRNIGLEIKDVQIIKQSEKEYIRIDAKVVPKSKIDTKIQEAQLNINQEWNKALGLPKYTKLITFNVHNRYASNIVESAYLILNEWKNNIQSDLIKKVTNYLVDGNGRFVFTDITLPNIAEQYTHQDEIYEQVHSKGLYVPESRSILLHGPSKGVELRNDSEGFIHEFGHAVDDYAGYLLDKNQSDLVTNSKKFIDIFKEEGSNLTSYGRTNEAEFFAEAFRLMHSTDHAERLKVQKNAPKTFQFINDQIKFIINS
BoNT-F LC inh: BoNT F light chain protease inhibition; Multiplex microsphere protease cleavage assay, flow cytometry; inhibition, % at 10 µM; hit rate 0.22% among 360,000; in the data active means inhibition above about 35%, passing the limit was not always enough; inconclusive means no clear call, values can overlap the other calls
Of the large screens only hits and unclear results are named; the others gave an inactive call. Hits are enriched below; roughly 3.5% of the tested compounds scored in any of these assays. Unless noted, no stated cut-off is given here; in the data, active means inhibition above about 30%; inconclusive means no clear call, values can overlap the other calls; inactive means below that.

O=C(CSc1nnc2ncccn12)N1CCCCCC1	Bead autofluor 23133
CCn1c(SCC(=O)Nc2nc(C)cs2)nnc1-c1cccnc1	Bead autofluor 17501
Cc1ccc(CNC(=O)c2c(C)cc(=O)oc2C)cc1	none
COc1ccccc1Nc1nc2c(C)cccc2cc1C#N	Bead autofluor 16724
CC(C)Sc1nnc([C@@H](N)Cc2c[nH]c3ccccc23)o1	BoNT-A LC inh2 inconclusive, Bead autofluor 18809
CC1(C)CC(=O)C(C(c2ccc3c(c2)OCO3)C2C(=O)CC(C)(C)CC2=O)C(=O)C1	none
C=CCc1cccc(CNc2c(C)n(C)n(-c3ccccc3)c2=O)c1O	Bead autofluor 16249
Cc1cc(NC(=O)CSc2nc3cc(Cl)ccc3c(=O)n2C(C)C)no1	Bead autofluor inconclusive
C[C@@H]1CCCCO[C@@H](CN(C)C(=O)CCCN(C)C)[C@@H](C)CN([C@H](C)CO)C(=O)c2cc(N(C)C)ccc2O1	none
O=C(NCc1ccncc1)[C@@H]1CCCN1C(=O)[C@H]1CCCN1C(=O)c1cccc2ccccc12	none
Cc1ccc(NC2=NC(c3ccccc3)n3c(nc(C)cc3=O)N2)c(C)c1 (configuration not stated)	Bead autofluor 22223
CCCCCNC(=O)CCCCn1c(=O)[nH]c2cc(OCC)c(OCC)cc2c1=O	none
CC(C)Cn1cc(C(=O)N2CCN(c3ccccn3)CC2)c2c3ccccc3n(C)c2c1=O	Bead autofluor 16320
CC(=O)N(C(C)=O)c1ccc(Oc2ccc(Oc3ccc(N(C(C)=O)C(C)=O)cc3)cc2)cc1	none
O=C(C1CCCO1)N1CCN(S(=O)(=O)c2ccccc2)CC1 (configuration not stated)	Bead autofluor 22925
CC1(C(=O)NS(=O)(=O)C2CC2)CCCN(C(=O)c2cc3ccccc3s2)C1 (configuration not stated)	none
Cc1nc(Nc2ccncc2)c2oc3ccccc3c2n1	none
O=S1(=O)CC(N2CC=CC2)CN1Cc1cn(Cc2ccccc2)nn1 (configuration not stated)	none
CCc1cc2c(=O)c(-c3nc4ccccc4n3C)c(C(C)C)oc2c(CN2CCN(C)CC2)c1O	Bead autofluor 20753
O=C(NC(Cc1c[nH]c2ccccc12)C(=O)O)c1cccc(S(=O)(=O)N2CCCCC2)c1 (configuration not stated)	none
CC(C)(C)NC(=O)C1c2ccccc2OCC(=O)N1Cc1ccccn1 (configuration not stated)	none
Cc1cc(C=C2C(=O)N(C)C(=S)N(C)C2=O)c(C)n1C1CCCC1	BoNT-A LC inh2 53.7, Anthrax LF inh2 37.9
O=[N+]([O-])c1cc(-n2cnnn2)ccc1N1CCC(Cc2ccccc2)CC1	Bead autofluor 16952
CCOc1cc(C(c2c(C)[nH][nH]c2=O)c2c(C)[nH][nH]c2=O)ccc1OS(=O)(=O)c1ccccc1	Bead autofluor 20887
CN(C)S(=O)(=O)c1cccc(-n2sc3ccccc3c2=O)c1	BoNT-A LC inh2 33
Cc1ccc(-c2nc(SC(C)C(=O)NC3CC3)n[nH]2)cc1 (configuration not stated)	none
CN(C(=O)CN1CCC(NC(=O)C2CCCCC2)CC1)C1CCCCC1	Bead autofluor 23953
CC(C)[C@@H]1Cc2[nH][nH]c(=O)c2[C@H](c2ccc(F)cc2)O1	none
CC(C)OC(=O)c1cccnc1N1CCN(c2ccc(F)cc2)CC1	Bead autofluor 23861
Cc1ccc(Nc2nc3ccccc3n3nnnc23)cc1	none
Cc1ccc([N+](=O)[O-])cc1NC(=S)NC(=O)CC(C)(C)C	Bead autofluor 19100
Cc1cc(C)cc(NC(=O)c2ccc(CSc3nnnn3C)cc2)c1	none
COCc1[nH]nc2c1C(c1ccc(F)cc1F)C(C#N)=C(N)O2 (configuration not stated)	none
COC(=O)[C@]1(C)N[C@H](CN(C)S(=O)(=O)c2ccc(OC(F)(F)F)cc2)[C@@H]2C(=O)N(C)C(=O)[C@@H]21	none
CCOC(=O)N1CCN(C(=O)CN(c2ccc(OCC)cc2)S(C)(=O)=O)CC1	Bead autofluor 22023
CCOC(=O)c1c(-c2ccccc2)nc2ccccn12	BoNT-A LC inh2 inconclusive, Bead autofluor 22802
O=C1C=CC(O)C2(CO)OC12 (configuration not stated)	none
Cc1ccc(S(=O)(=O)N2C[C@H]3C(=O)C[C@@H](c4ccccc4)N(S(=O)(=O)c4ccc(Br)cc4)[C@H]3C[C@H]2c2ccccc2)cc1	none
COc1ccccc1-c1cc(-c2cc(Cl)ccc2O)n[nH]1	Bead autofluor 22763
NC(=O)c1cc([N+](=O)[O-])ccc1NCc1cccc2ccccc12	none
CCN(CC)c1ncnc2c1ncn2[C@H]1CN(Cc2ccc3c(c2)OCO3)C[C@@H](CO)O1	none
O=C1Nc2ccccc2CCC1Sc1nnc(-c2ccc(Cl)cc2)s1 (configuration not stated)	Bead autofluor 24726
Cn1c(=O)cc(OCCCC(=O)Nc2cccc(Cl)c2)c2ccccc21	none
Cc1ccc(N2C(=O)NC(=O)C3(Cc4ccccc4N4CCN(c5ccccc5)CC43)C2=O)cc1 (configuration not stated)	Bead autofluor 19868
Cc1cc(=O)oc2cc(OC(C)C(=O)N3CCOCC3)ccc12 (configuration not stated)	Bead autofluor 23796
COc1nc(C)ccc1-c1noc(-c2ccco2)n1	Bead autofluor 20448
CC(=O)c1c(C)[nH]c(C(=O)Nc2cccnc2)c1C	BoNT-A LC inh2 inconclusive, Bead autofluor 19908
